Test results from ChEMBL document CHEMBL3988442, “University of Dundee, Small-Polar-MMV Screening Library” (2021).
Where “and” joins values, the source holds several entries; their conditions need not be identical. Equal values may be shown once. For some of these results: Measured potencies and affinities stand elsewhere.

Experiments:
Design in all cases: scale not given: direction of the effect not stated beside the values
[1] = molecular target: Protein translocase subunit SecA (Escherichia coli (strain K12)) (UniProt P10408); test: Assay to Identify E. coli SecA ATPase Inhibitors; format: functional; details: 30 µM
[2] = molecular target: T1, Ubiquitin-activating enzyme e1, putative (Leishmania donovani (strain BPK282A1)) (UniProt E9BSI1); test: Leishmania donovani Ubiquitin Activating Enzyme (LdE1); format: functional; details: 30 µM
T1 sequence (whole entry): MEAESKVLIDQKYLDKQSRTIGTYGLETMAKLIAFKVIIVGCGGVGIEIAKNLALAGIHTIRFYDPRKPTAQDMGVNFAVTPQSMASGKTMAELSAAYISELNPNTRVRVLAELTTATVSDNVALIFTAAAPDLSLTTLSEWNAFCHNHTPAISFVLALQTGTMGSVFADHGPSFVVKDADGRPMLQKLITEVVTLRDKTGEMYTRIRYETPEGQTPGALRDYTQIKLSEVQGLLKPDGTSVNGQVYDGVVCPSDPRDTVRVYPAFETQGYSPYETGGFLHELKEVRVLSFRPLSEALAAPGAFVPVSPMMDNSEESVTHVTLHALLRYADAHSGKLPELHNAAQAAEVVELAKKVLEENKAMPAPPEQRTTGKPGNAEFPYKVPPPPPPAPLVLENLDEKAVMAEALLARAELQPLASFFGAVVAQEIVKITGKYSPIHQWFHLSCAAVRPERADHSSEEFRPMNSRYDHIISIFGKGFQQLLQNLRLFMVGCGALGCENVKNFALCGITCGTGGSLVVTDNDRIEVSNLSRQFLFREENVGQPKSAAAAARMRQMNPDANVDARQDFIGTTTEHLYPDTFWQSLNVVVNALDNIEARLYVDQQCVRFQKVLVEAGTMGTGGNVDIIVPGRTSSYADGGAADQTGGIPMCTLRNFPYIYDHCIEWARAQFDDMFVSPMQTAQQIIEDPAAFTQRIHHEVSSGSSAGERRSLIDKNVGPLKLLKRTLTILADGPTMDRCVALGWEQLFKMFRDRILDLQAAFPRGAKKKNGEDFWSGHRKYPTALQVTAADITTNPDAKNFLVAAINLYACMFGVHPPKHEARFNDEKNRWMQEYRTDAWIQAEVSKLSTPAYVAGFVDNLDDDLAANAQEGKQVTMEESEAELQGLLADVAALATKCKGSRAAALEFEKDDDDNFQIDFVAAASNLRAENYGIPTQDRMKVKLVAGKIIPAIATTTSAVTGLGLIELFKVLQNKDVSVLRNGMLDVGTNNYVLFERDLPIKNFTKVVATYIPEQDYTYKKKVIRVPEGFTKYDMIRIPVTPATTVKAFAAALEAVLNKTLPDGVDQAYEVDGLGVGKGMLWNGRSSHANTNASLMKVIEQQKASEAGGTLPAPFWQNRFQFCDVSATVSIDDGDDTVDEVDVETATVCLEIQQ

[3] = molecular target: AMP-activated protein kinase, AMPK (Homo sapiens) (UniProt P54646+O43741+P54619+Q9UGJ0+Q9Y478+Q13131+Q9UGI9); test: AMP-dependent Kinase enzyme assay. An in vitro enzyme assay that detects ADP turnover that is directly proportional to AMPK activity. This uses naive AMPK that is activated during the assay with MK-8722; format: functional; details: 30 µM
[4] = molecular target: Sialic acid-binding Ig-like lectin 9 (Homo sapiens) (UniProt Q9Y336); test: Hs-Siglec9 ALPHAscreen SOP 20170721; details: 10 µM
Trypanosoma cruzi = test: Trypanosoma cruzi phosphomannomutase and mannose-1-phosphate guanylyltransferase assay; format: functional; details: 10 µM
[5] = molecular target: T2, Arginase-2, mitochondrial (Homo sapiens) (UniProt P78540); test: in vitro enzyme assay to detect the production of urea directly proportional to the activity of Arginase II; format: functional; details: 33.3 µM; further: in the data most compounds retested in dose-response had high values
T2 sequence (whole entry): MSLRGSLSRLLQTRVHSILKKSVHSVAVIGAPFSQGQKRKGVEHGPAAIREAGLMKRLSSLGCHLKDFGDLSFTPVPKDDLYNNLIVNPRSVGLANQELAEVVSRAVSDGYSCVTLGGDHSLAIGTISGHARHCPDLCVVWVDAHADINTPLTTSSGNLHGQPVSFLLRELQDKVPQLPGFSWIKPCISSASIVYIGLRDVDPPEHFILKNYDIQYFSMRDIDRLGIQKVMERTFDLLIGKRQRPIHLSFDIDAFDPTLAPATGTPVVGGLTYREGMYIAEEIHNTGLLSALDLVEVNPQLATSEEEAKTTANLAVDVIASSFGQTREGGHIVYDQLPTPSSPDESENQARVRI

[6] = molecular target: T3, Proteasome subunit beta (Trypanosoma cruzi) (UniProt O96673); test: Trypanosoma cruzi proteasome chymotrypsin-like activity (TcProtChymo) assay.; further: in the data most compounds retested in dose-response had high values; format: functional; details: 9.37 µM
T3 sequence (whole entry): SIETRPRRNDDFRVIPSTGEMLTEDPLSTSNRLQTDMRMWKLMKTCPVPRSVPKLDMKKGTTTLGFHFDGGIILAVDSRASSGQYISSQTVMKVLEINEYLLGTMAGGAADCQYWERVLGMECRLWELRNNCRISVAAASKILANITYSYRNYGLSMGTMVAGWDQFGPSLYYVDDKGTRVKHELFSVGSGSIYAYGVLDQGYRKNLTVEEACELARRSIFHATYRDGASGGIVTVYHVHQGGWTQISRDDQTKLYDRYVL

Homo sapiens = organism: Homo sapiens; test: To identify inhibition of the IFN signalling (Jak-Stat) pathway via expression of an eGFP reporter gene under the control of an IFN-stimulated response element (ISRE) containing MxA promoter.; format: functional; details: 30 µM
[7] = molecular target: T4, Tyrosyl-tRNA synthetase, putative (Trypanosoma cruzi (strain CL Brener)) (UniProt Q4DSP6); test: Trypanosoma cruzi tyrosyl tRNA synthetase (TcYRS) _High Tyrosine SOP; format: functional; details: 30 µM; further: in the data most compounds retested in dose-response had high values
T4 sequence (whole entry): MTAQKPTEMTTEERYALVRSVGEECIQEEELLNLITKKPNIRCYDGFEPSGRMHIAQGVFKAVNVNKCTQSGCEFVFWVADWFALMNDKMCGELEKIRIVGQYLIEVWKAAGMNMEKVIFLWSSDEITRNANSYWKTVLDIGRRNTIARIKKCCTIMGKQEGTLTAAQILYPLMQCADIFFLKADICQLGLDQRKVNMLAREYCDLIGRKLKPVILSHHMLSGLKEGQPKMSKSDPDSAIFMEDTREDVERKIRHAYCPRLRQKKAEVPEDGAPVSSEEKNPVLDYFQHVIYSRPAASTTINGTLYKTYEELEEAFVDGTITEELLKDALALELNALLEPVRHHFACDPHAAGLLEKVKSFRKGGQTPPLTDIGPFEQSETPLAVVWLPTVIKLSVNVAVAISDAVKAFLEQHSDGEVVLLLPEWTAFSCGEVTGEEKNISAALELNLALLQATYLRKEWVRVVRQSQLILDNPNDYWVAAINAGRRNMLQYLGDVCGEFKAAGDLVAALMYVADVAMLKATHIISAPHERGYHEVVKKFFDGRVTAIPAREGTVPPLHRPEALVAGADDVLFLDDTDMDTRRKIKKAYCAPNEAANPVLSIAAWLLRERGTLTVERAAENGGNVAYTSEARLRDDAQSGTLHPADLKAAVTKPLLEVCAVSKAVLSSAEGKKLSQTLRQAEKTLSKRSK

[8] = molecular target: T4, Tyrosyl-tRNA synthetase, putative (Trypanosoma cruzi (strain CL Brener)); test: Trypanosoma cruzi tyrosyl tRNA synthetase (TcYRS) SOP; format: functional; details: 30 µM
[9] = molecular target: Chromo domain-containing protein 1 (Saccharomyces cerevisiae (strain ATCC 204508 / S288c) (Baker's yeast)) (UniProt P32657); test: ScCHD-1 Enzyme Inhibition Assay; format: functional; details: 30 µM; further: in the data most compounds retested in dose-response had high values
N/A = test: Trypanosoma cruzi proteasome luciferase counter-screen; format: functional; details: 9.37 µM

Sequence of Chromo domain-containing protein 1 (Saccharomyces cerevisiae (strain ATCC 204508 / S288c) (Baker's yeast)) (P32657 whole entry, the tested form may be a part): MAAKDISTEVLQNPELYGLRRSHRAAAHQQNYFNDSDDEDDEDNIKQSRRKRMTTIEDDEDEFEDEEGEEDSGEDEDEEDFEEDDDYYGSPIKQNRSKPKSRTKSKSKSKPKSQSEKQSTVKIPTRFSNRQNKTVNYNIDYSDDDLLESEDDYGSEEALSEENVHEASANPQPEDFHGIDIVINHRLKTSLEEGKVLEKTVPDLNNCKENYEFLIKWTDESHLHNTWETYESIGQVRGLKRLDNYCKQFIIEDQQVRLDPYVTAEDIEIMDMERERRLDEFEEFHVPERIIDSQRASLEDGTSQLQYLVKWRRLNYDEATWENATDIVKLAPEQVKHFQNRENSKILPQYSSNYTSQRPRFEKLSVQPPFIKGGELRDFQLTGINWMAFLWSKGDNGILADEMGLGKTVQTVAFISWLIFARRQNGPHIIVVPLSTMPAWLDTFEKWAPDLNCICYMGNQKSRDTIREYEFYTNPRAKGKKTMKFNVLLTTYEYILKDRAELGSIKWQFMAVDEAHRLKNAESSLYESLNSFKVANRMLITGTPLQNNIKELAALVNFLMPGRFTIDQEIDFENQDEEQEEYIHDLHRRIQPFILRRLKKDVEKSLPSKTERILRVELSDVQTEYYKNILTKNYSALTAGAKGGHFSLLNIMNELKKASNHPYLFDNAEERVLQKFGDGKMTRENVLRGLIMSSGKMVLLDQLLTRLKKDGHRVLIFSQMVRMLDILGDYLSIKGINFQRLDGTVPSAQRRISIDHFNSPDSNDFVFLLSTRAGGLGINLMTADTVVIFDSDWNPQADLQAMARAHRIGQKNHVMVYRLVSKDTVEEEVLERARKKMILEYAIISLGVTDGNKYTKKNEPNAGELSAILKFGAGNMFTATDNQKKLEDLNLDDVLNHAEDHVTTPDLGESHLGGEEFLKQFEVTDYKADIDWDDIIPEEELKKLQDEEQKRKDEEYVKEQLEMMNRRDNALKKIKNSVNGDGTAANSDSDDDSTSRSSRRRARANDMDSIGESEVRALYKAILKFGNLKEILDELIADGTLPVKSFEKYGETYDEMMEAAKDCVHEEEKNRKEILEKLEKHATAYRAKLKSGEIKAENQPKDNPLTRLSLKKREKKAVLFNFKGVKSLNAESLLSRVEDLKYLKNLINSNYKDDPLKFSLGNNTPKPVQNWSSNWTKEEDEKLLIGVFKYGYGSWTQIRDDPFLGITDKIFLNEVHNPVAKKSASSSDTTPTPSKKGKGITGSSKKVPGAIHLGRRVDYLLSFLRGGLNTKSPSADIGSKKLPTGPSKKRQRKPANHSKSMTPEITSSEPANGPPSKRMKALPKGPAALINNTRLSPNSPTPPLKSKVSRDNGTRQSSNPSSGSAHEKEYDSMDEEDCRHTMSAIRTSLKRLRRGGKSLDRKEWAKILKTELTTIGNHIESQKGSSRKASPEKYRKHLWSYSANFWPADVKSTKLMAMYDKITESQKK
Sequence of Sialic acid-binding Ig-like lectin 9 (Homo sapiens) (Q9Y336 whole entry): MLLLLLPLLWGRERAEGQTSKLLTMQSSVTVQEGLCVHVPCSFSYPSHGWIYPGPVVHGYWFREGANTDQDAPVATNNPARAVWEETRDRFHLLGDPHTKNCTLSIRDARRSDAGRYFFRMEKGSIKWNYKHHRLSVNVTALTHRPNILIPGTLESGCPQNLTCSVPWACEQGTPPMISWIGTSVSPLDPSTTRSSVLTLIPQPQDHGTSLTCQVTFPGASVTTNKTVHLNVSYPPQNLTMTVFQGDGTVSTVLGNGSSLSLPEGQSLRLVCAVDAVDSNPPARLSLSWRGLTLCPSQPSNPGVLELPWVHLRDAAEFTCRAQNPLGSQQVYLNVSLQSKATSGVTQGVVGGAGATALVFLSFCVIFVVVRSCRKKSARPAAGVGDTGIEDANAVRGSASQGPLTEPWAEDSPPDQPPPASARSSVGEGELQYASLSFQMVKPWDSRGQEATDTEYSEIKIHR
Sequence of Protein translocase subunit SecA (Escherichia coli (strain K12)) (P10408 whole entry): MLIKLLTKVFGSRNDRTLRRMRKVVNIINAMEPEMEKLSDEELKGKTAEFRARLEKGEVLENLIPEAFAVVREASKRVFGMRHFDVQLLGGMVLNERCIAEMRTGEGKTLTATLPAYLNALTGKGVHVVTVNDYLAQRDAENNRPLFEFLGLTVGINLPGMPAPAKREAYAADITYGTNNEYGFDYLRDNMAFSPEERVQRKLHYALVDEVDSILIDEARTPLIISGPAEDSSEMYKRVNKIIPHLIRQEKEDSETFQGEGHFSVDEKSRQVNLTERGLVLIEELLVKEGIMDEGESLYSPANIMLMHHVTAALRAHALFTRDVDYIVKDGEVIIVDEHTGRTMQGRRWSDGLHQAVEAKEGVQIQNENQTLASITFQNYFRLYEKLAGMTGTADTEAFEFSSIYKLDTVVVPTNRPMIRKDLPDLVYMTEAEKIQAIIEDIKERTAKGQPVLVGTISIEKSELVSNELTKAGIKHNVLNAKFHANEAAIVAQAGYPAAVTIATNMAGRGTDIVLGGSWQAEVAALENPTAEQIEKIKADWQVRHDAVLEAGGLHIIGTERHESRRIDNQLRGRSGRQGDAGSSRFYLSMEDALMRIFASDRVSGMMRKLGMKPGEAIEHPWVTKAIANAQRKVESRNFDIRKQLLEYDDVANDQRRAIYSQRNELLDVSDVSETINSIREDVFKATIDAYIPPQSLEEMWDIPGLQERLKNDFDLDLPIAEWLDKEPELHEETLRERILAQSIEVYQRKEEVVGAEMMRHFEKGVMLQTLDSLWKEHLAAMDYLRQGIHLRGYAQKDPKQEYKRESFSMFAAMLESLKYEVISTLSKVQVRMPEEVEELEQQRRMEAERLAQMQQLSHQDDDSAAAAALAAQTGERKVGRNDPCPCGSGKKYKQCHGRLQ

COC(=O)c1ccoc1COC(=O)CCc1ccc(OC)c(OC)c1
Percent Effect [1]: -0.0167%
Percent Effect [2]: -5.26%
Percent Effect [3]: 11.1%
Percent Effect [4]: 1.57%
Percent Effect (Trypanosoma cruzi): -3.99%
Percent Effect [5]: 0%
Percent Effect [6]: 13.7%
Percent Effect (Homo sapiens): -9.69%
Percent Effect [7]: 0%
Percent Effect [8]: -20.8%
Percent Effect [9]: 1.64%

Cc1nc(C)n(C2CCCN(C(=O)Cc3n[nH]c4ccccc34)C2)n1 (stereo not drawn)
Percent Effect [1]: -5.17%
Percent Effect [2]: -2.6%
Percent Effect [3]: 5.72%
Percent Effect [4]: 7.39%
Percent Effect (Trypanosoma cruzi): 1.69%
Percent Effect [5]: -7.47%
Percent Effect [6]: 4.56%
Percent Effect (Homo sapiens): 5.91%
Percent Effect [7]: 5.83%
Percent Effect [8]: 14.6%
Percent Effect [9]: -7.79%

CC(C)Oc1cccc(C(O)CNC(=O)CCc2ccncc2)c1 (stereo not drawn)
Percent Effect [1]: -3.24%
Percent Effect [2]: -5.48%
Percent Effect [3]: 2.43%
Percent Effect [4]: 13.4%
Percent Effect (Trypanosoma cruzi): -3.97%
Percent Effect [5]: -7.58%
Percent Effect [6]: 3.85%
Percent Effect (Homo sapiens): 0.683%
Percent Effect [7]: 1.04%
Percent Effect [8]: 3.7%
Percent Effect [9]: 5.03%

Cc1cc(CNC(=O)C2CCCCN2C(=O)OC(C)(C)C)no1 (stereo not drawn)
Percent Effect [1]: -4.46%
Percent Effect [2]: 2.7%
Percent Effect [3]: -5.58%
Percent Effect [4]: 0.833%
Percent Effect (Trypanosoma cruzi): -2.83%
Percent Effect [5]: 0.744%
Percent Effect [6]: 1.29%
Percent Effect (Homo sapiens): 4.89%
Percent Effect [7]: 3.23%
Percent Effect [8]: 13.6%
Percent Effect [9]: -3.75%

Cc1cn2nc(N3CCCC3CC(C)(C)C)sc2n1 (stereo not drawn)
Percent Effect [1]: -5.41%
Percent Effect [2]: -1.27%
Percent Effect [3]: 7.29%
Percent Effect [4]: 3.5%
Percent Effect (Trypanosoma cruzi): 0.103%
Percent Effect [5]: 2.8%
Percent Effect [6]: 11%
Percent Effect (Homo sapiens): 15.4%
Percent Effect [7]: 3.12%
Percent Effect [8]: 7.59%
Percent Effect [9]: -4.52%

O=C(C1=CCCC1)N1C[C@@H]2COC[C@]2(COc2cccnc2)C1
Percent Effect [1]: -2.49%
Percent Effect [2]: 2.7%
Percent Effect [3]: 7.33%
Percent Effect [4]: 5.37%
Percent Effect (Trypanosoma cruzi): -1.27%
Percent Effect [5]: 5.41%
Percent Effect (N/A): 7.45% and 8.06%
Percent Effect (Homo sapiens): 0.513%
Percent Effect [7]: 0%
Percent Effect [8]: -2.56%
Percent Effect [9]: 4.29%

Cc1occc1C(=O)N1CCC2(CC1)C(c1cnn(C)c1)CC(=O)N2C (stereo not drawn)
Percent Effect [1]: -5.4%
Percent Effect [2]: 13.5%
Percent Effect [3]: 6.87%
Percent Effect [4]: -12.9%
Percent Effect (Trypanosoma cruzi): -4.59%
Percent Effect [5]: 1.59%
Percent Effect (N/A): 11.5% and 13.8%
Percent Effect (Homo sapiens): 15.9%
Percent Effect [7]: -11.9%
Percent Effect [8]: 7.69%
Percent Effect [9]: -4.17%

CC(Cn1ccnc1)NC(=O)C1(c2ccc(F)cc2)CC1 (stereo not drawn)
Percent Effect [1]: -2.91%
Percent Effect [2]: 17.7%
Percent Effect [3]: -3.38%
Percent Effect [4]: -4.39%
Percent Effect (Trypanosoma cruzi): 2.93%
Percent Effect [5]: -3.42%
Percent Effect [6]: 4.83%
Percent Effect (Homo sapiens): -2.07%
Percent Effect [7]: 1.48%
Percent Effect [8]: 16.5%
Percent Effect [9]: -3.1%
